# Data published in PubChem BioAssay AID1159580 (chemical genetic matrix, 2015).
# Hit rate of the full screen: of about 5,500 compounds, about 2,000 (36%) were called active. Another 18% or so got no clear call; they are omitted. The list shows a part of the results. Values without a mark were called inactive. Rule as the data show it: active = normalized growth mostly below about 0.91 (no sharp cut-off); inconclusive = no clear call, values can overlap the other calls; inactive = mostly above about 0.92.
# Test: chemical genetic growth profiling, strain panel (AID 1159580);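 also: tested at 20 µM; growth read once vehicle control cultures reached saturation at 30 °C; 1 = growth at the plate median or of vehicle wells; lower values mean less growth of the strain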
# Conditions: S. cerevisiae deletion strains, growth OD
# [1] = locus YAL021C, strain ccr4, hits give low values
# [2] = locus YAL026C, strain drs2, hits give low values
# [3] = locus YAL030W, strain snc1, hits give low values
# [4] = locus YBL061C, strain skt5, hits give low values
# [5] = locus YBR009C, strain hhf1, hits give low values
# [6] = locus YBR023C, strain chs3, hits give low values
# [7] = locus YBR171W, strain sec66, hits give low values
# [8] = locus YBR231C, strain swc5, hits give low values
# [9] = locus YBR279W, strain paf1, hits give low values
# [10] = locus YCL011C, strain gbp2, hits give low values
# [11] = locus YCL016C, strain dcc1, hits give low values
# [12] = locus YCL069W, strain vba3, hits give low values
# [13] = locus YCR088W, strain abp1, hits give low values
# [14] = locus YDL005C, strain med2, hits give low values
# [15] = locus YDL040C, strain nat1, hits give low values
# [16] = locus YDR001C, strain nth1, hits give low values
# [17] = locus YDR069C, strain doa4, hits give low values
# [18] = locus YDR137W, strain rgp1, hits give low values
# [19] = locus YDR159W, strain sac3, hits give low values
# [20] = locus YDR297W, strain sur2, hits give low values
# [21] = locus YDR334W, strain swr1, hits give low values
# [22] = locus YDR335W, strain msn5, hits give low values
# [23] = locus YDR392W, strain spt3, hits give low values
# [24] = locus YEL003W, strain gim4, hits give low values
# [25] = locus YEL037C, strain rad23, hits give low values
# [26] = locus YEL061C, strain CIN8 (second series), hits give low values
# [27] = locus YER015W, strain faa2, hits give low values
# [28] = locus YER016W, strain bim1, hits give low values
# [29] = locus YER111C, strain swi4, hits give low values
# [30] = locus YER155C, strain BEM2 (second series), hits give low values
# [31] = locus YFR010W, strain ubp6, hits give low values
# [32] = locus YGL167C, strain pmr1, hits give low values
# [33] = locus YGL173C, strain kem1, hits give low values
# [34] = locus YGL227W, strain vid30, hits give low values
# [35] = locus YGL240W, strain doc1, hits give low values
# [36] = locus YGL253W, strain hxk2, hits give low values
# [37] = locus YHR013C, strain ard1, hits give low values
# [38] = locus YHR027C, strain rpn1, hits give low values
# [39] = locus YHR142W, strain chs7, hits give low values
# [40] = locus YJL092W, strain hpr5, hits give low values
# [41] = locus YJL095W, strain BCK1 (second series), hits give low values
# [42] = locus YJL115W, strain asf1, hits give low values
# [43] = locus YJL129C, strain trk1, hits give low values
# [44] = locus YJL154C, strain vps35, hits give low values
# [45] = locus YJL164C, strain tpk1, hits give low values
# [46] = locus YJL166W, strain qcr8, hits give low values
# [47] = locus YJL187C, strain SWE1, hits give low values
# [48] = locus YKL160W, strain elf1, hits give low values
# [49] = locus YKR026C, strain gcn3, hits give low values
# [50] = locus YKR091W, strain srl3, hits give low values
# [51] = locus YLL001W, strain dnm1, hits give low values
# [52] = locus YLL026W, hits give low values
# [53] = locus YLL041C, strain sdh2, hits give low values
# [54] = locus YLR027C, strain aat2, hits give low values
# [55] = locus YLR221C, strain rsa3, hits give low values
# [56] = locus YLR258W, strain gsy2, hits give low values
# [57] = locus YLR262C, strain YPT6 (second series), hits give low values
# [58] = locus YLR320W, strain mms22, hits give low values
# [59] = locus YLR342W, strain FKS1, hits give low values
# [60] = locus YLR357W, strain rsc2, hits give low values
# [61] = locus YLR370C, strain arc18, hits give low values
# [62] = locus YLR384C, strain iki3, hits give low values
# [63] = locus YML120C, strain ndi1, hits give low values
# [64] = locus YMR058W, strain fet3, hits give low values
# [65] = locus YMR125W, strain sto1, hits give low values
# [66] = locus YMR129W, hits give low values
# [67] = locus YMR205C, strain PFK2, hits give low values
# [68] = locus YMR231W, strain pep5, hits give low values
# [69] = locus YNL071W, strain lat1, hits give low values
# [70] = locus YNL209W, strain ssb2, hits give low values
# [71] = locus YNL248C, strain rpa49, hits give low values
# [72] = locus YNL322C, strain KRE1 (second series), hits give low values
# [73] = locus YNR049C, strain mso1, hits give low values
# [74] = locus YOR001W, strain rrp6, hits give low values
# [75] = locus YOR070C, strain gyp1, hits give low values
# [76] = locus YOR080W, strain dia2, hits give low values
# [77] = locus YOR083W, strain WHI5, hits give low values
# [78] = locus YOR106W, strain vam3, hits give low values
# [79] = locus YOR265W, strain rbl2, hits give low values
# [80] = locus YOR270C, strain vph1, hits give low values
# [81] = locus YOR290C, strain snf2, hits give low values
# [82] = locus YPL051W, strain arl3, hits give low values
# [83] = locus YPL078C, strain atp4, hits give low values
# [84] = locus YPL106C, strain sse1, hits give low values
# [85] = locus YPL240C, strain hsp82, hits give low values
smiles,measurement,setting,value
CC(=O)O[C@H]1CC2CCC3C(CC[C@@]4(C)C3C[C@H]([N+]3(C)CCCCC3)[C@@H]4OC(C)=O)[C@@]2(C)C[C@@H]1[N+]1(C)CCCCC1 (stereo partly specified),normalized growth,[1],1.02
same,normalized growth,[2],1.02
same,normalized growth,[3],1.02
same,normalized growth,[4],1.01
same,normalized growth,[5],1.03
same,normalized growth,[6],1.03
same,normalized growth,[7],1.04
same,normalized growth,[8],1.02
same,normalized growth,[9],1.01
same,normalized growth,[10],1.02
same,normalized growth,[11],1.02
same,normalized growth,"locus YCL061C, strain MRC1, hits give low values",1.02
same,normalized growth,[12],1.01
same,normalized growth,[13],1.01
same,normalized growth,[14],1.02
same,normalized growth,[15],1.02
same,normalized growth,[16],1.01
same,normalized growth,[17],1.02
same,normalized growth,[18],1.04
same,normalized growth,[19],1.04
same,normalized growth,"locus YDR195W, strain ref2",0.978
same,normalized growth,[20],1.01
same,normalized growth,[21],1.01
same,normalized growth,[22],1.02
same,normalized growth,[23],0.943
same,normalized growth,[24],1.02
same,normalized growth,[25],1.02
same,normalized growth,[26],1.02
same,normalized growth,[27],1.01
same,normalized growth,[28],1.02
same,normalized growth,[29],1.01
same,normalized growth,[30],1.03
same,normalized growth,[31],1.01
same,normalized growth,[32],1.02
same,normalized growth,[33],1.03
same,normalized growth,[34],1.01
same,normalized growth,[35],1.02
same,normalized growth,[36],1.02
same,normalized growth,[37],1.01
same,normalized growth,[38],1.01
same,normalized growth,"locus YHR030C, strain SLT2, hits give low values",1.04
same,normalized growth,"locus YHR079C, strain IRE1, hits give low values",1.03
same,normalized growth,[39],1.02
same,normalized growth,[40],1.01
same,normalized growth,[41],1.02
same,normalized growth,"locus YJL095W, strain BCK1, hits give low values",1.02
same,normalized growth,[42],1.03
same,normalized growth,[43],1.02
same,normalized growth,[44],1.01
same,normalized growth,[45],1.01
same,normalized growth,[46],1.02
same,normalized growth,[47],1.02
same,normalized growth,"locus YJR066W, strain TOR1, hits give low values",0.979
same,normalized growth,[48],1.02
same,normalized growth,[49],1
same,normalized growth,[50],1.02
same,normalized growth,[51],1.02
same,normalized growth,[52],1.03
same,normalized growth,[53],1.02
same,normalized growth,[54],1.02
same,normalized growth,"locus YLR113W, strain HOG1, hits give low values",0.988
same,normalized growth,[55],1.01
same,normalized growth,[56],1.02
same,normalized growth,[57],1.04
same,normalized growth,[58],1.01
same,normalized growth,[59],1.03
same,normalized growth,[60],0.991
same,normalized growth,[61],1.03
same,normalized growth,[62],1.01
same,normalized growth,[63],1.01
same,normalized growth,[64],1.02
same,normalized growth,[65],1.02
same,normalized growth,[66],1.02
same,normalized growth,[67],1.02
same,normalized growth,[68],1.01
same,normalized growth,[69],1.01
same,normalized growth,"locus YNL183C, strain NPR1, hits give low values",0.974
same,normalized growth,[70],1.01
same,normalized growth,[71],0.988
same,normalized growth,[72],1.02
same,normalized growth,[73],1.01
same,normalized growth,[74],1.03
same,normalized growth,[75],1.02
same,normalized growth,[76],1.03
same,normalized growth,[77],1.02
same,normalized growth,[78],1.02
same,normalized growth,"locus YOR231W, strain MKK1, hits give low values",1.03
same,normalized growth,[79],1.02
same,normalized growth,[80],1.05
same,normalized growth,[81],1.02
same,normalized growth,[82],1.02
same,normalized growth,[83],1.01
same,normalized growth,[84],1
same,normalized growth,[85],1.02
same,normalized growth,"locus YPL256C, strain CLN2, hits give low values",1.04
CC(=O)Oc1ccc2c(c1)CCC1C2CCC2(C)C1CC(OC(C)=O)C2OC(C)=O (stereo unspecified),normalized growth,[1],0.948
same,normalized growth,[2],1.01
same,normalized growth,[3],0.97
same,normalized growth,[4],0.997
same,normalized growth,[5],0.985
same,normalized growth,[6],0.983
same,normalized growth,[7],1
same,normalized growth,[8],0.982
same,normalized growth,[9],0.987
same,normalized growth,[10],0.994
same,normalized growth,[11],0.978
same,normalized growth,[12],0.993
same,normalized growth,[13],0.992
same,normalized growth,[14],0.987
same,normalized growth,[15],0.975
same,normalized growth,[16],1.01
same,normalized growth,[17],0.954
same,normalized growth,[18],0.925
same,normalized growth,[19],0.902
same,normalized growth,"locus YDR195W, strain ref2",0.992
same,normalized growth,[20],0.988
same,normalized growth,[21],0.987
same,normalized growth,[22],1.01
same,normalized growth,[23],0.856
same,normalized growth,[24],0.986
same,normalized growth,[25],1.02
same,normalized growth,[26],1.01
same,normalized growth,[27],0.985
same,normalized growth,[28],0.973
same,normalized growth,[29],0.994
same,normalized growth,[30],1
same,normalized growth,[31],0.997
same,normalized growth,[32],0.98
same,normalized growth,[33],0.99
same,normalized growth,[34],0.995
same,normalized growth,[35],0.935
same,normalized growth,[36],0.997
same,normalized growth,[37],0.961
same,normalized growth,[38],0.987
same,normalized growth,[39],0.968
same,normalized growth,[40],1.01
same,normalized growth,[41],0.984
same,normalized growth,[42],1.01
same,normalized growth,[43],0.967
same,normalized growth,[44],0.985
same,normalized growth,[45],0.952
same,normalized growth,[46],0.987
same,normalized growth,[47],0.99
same,normalized growth,[48],0.962
same,normalized growth,[49],1.01
same,normalized growth,[50],0.988
same,normalized growth,[51],1
same,normalized growth,[52],0.964
same,normalized growth,[53],0.999
same,normalized growth,[54],0.995
same,normalized growth,[55],0.978
same,normalized growth,[56],0.988
same,normalized growth,[57],0.877
same,normalized growth,[58],0.943
same,normalized growth,[59],0.971
same,normalized growth,[60],0.952
same,normalized growth,[61],0.989
same,normalized growth,[62],0.983
same,normalized growth,[63],0.997
same,normalized growth,[64],1
same,normalized growth,[65],1
same,normalized growth,[66],0.995
same,normalized growth,[67],0.972
same,normalized growth,[68],0.996
same,normalized growth,[69],0.962
same,normalized growth,[70],0.976
same,normalized growth,[71],0.991
same,normalized growth,[72],0.966
same,normalized growth,[73],1
same,normalized growth,[74],0.983
same,normalized growth,[75],0.995
same,normalized growth,[76],0.987
same,normalized growth,[77],0.952
same,normalized growth,[78],0.954
same,normalized growth,[79],0.996
same,normalized growth,[80],0.925
same,normalized growth,[81],0.97
same,normalized growth,[82],0.967
same,normalized growth,[83],0.987
same,normalized growth,[84],0.831 (active)
same,normalized growth,[85],0.995
